# The panel holds about 83,000 compounds, 20% with a hit somewhere; the sample as a whole holds those more often.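 Cell lines were cultured in 96-well plates, exposed to a single compound concentration, and assessed for percent growth 48 hours later.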 Unmarked numbers belong to inactive results. Active and inactive are the calls of the source. Rule for the calls: active = growth percent below 10; inactive = the rest.
# Tests used:
# Assay in all cases: NCI-60 one-dose screen, 48 h (100 = growth as untreated, 0 = no growth, -100 = all killed)
# Settings in all cases: 10 µM unless noted
# [1] = test system: HCT-15 colon
# [2] = test system: HT29 colon
# [3] = test system: SNB-75 CNS
# [4] = test system: SNB-19 CNS
# [5] = test system: U251 CNS
# [6] = test system: PC-3 prostate
# [7] = test system: SK-MEL-5 melanoma
# [8] = test system: UACC-62 melanoma
# [9] = test system: LOX IMVI melanoma
# [10] = test system: SK-MEL-28 melanoma
SMILES,growth [1],growth [2],growth [3],growth [4],growth [5],growth [6],growth [7],growth [8],growth [9],growth [10]
CCO/C=N/C1=C(C#N)C(c2ccc(OC)cc2)c2sc3c(F)cccc3c2O1 (stereo not given),21.3%,7.69% (active),-8.92% (active),24%,24.7%,33.3%,-22.9% (active),12.2%,32.2%,60.4%
C=C1C(=O)O[C@H]2[C@H]1CC/C(COC(=O)NCc1cc[nH]c1)=C\CC[C@@]1(C)O[C@@H]21,24.6%,42.6%,70.4%,83.2%,68.2%,51.7%,91.2%,39.6%,32.3%,54.6%
CS(=O)(=O)Nc1cc(-c2ccc3ncnc(Nc4c(Cl)ccc5c4OCO5)c3c2)cnc1Cl,-18% (active),-12.9% (active),-19.5% (active),-4.15% (active),-30.4% (active),2.75% (active),-93% (active),-52% (active),-51.2% (active),-6.42% (active)
COC(=O)c1ccc2c(c1)C(=O)c1c-2n(CCCN)c(=O)c2cc([N+](=O)[O-])ccc12,-96.1% (active),-100% (active),-99.2% (active),-59.3% (active),-100% (active),-70.1% (active),-100% (active),-100% (active),-100% (active),-100% (active)
CC(C)NC1CCC(Nc2ccnc3cc(Cl)ccc23)CC1 (stereo not given),99.1%,77.5%,83.7%,109%,87.7%,78.6%,90.8%,97.3%,86.6%,101%
COc1ccc(/C=N/NC(=O)CCN2c3ccccc3Sc3ccccc32)cc1,43.9%,57%,80.1%,75.4%,91.5%,61.4%,70.4%,63%,60.9%,80.9%
c1ccc(CNc2c3ccccc3nc3ccccc23)cc1,24.6%,19%,64.4%,39.4%,38.5%,37.2%,63.1%,61%,19.8%,85.5%
OCc1cccc(-c2ccc3ncc(-c4nc(NC5CC5)ncc4F)n3c2)c1,1.06% (active),4.87% (active),-40.8% (active),-0.451% (active),-3.8% (active),-10.3% (active),-77.2% (active),-84.4% (active),-1.7% (active),-45.5% (active)
Cc1nn(-c2ccccc2)c(Oc2ccccn2)c1-c1nc2ccccc2s1,91.4%,92.6%,97%,100%,97.8%,91%,84.4%,91.4%,97.3%,106%
CCn1c(=S)sc2c(Nc3ccc(F)cc3)nc(-c3cccnc3)nc21,88.2%,41.6%,13.7%,78.9%,34.3%,56%,87.7%,56.7%,69.5%,86.2%
COc1cc(CNS(=O)(=O)c2ccc(C)cc2)ccc1OCc1cn(-c2ccc(Br)cc2)nn1,103%,105%,87%,104%,101%,92.2%,97.8%,94.3%,97.9%,99.7%
O=C(CI)NC1Oc2ccccc2-c2oc(=O)c(-c3ccccc3)cc21 (stereo not given),-83% (active),-55% (active),-20.9% (active),80.8%,-48.6% (active),-72.8% (active),85.5%,-22.8% (active),-82.8% (active),46.3%
COc1ccc(/C=C2\C(=O)N=C3N2NC(c2cc(Br)ccc2O)C=C(C)N3c2ccccc2)cc1 (stereo not given),103%,106%,99%,93.8%,93.8%,92.1%,97%,90.6%,95%,99.1%
COc1ccc(-c2nc(SCC(C)C)nc(N/N=C\c3ccc(F)cc3)c2C#N)cc1,85.3%,90.5%,80%,81%,94.5%,84.9%,103%,88.6%,97.4%,98.8%
CCc1nc2c(=O)[nH]cnc2o1,110%,108%,82.5%,112%,99%,99.4%,103%,108%,94.2%,106%
Cn1cc(-c2nc(-c3c[nH]c4ccncc34)cs2)c2ccccc21,-21.6% (active),0.469% (active),91%,88.4%,-43.8% (active),61.5%,55.2%,94.6%,-78% (active),-79.8% (active)
C/C(=N\NC(=O)c1ccccc1O)c1cccc(/C(C)=N/NC(=O)c2ccccc2O)n1,42.4%,41.2%,74.9%,20%,20%,48%,38%,52%,35.8%,52.2%
CN(C)CCCC1(c2ccc(F)cc2)OCc2cc(-c3cncc4ccccc34)ccc21 (stereo not given),38.3%,13.5%,41.6%,54%,3.14% (active),44.9%,-88.8% (active),11.5%,19.3%,-65% (active)
c1ccc(C2=NN[C@H](c3cn(-c4ccccc4)nc3-c3ccccc3)C2)cc1,86.5%,65.2%,-32.7% (active),55%,7.2% (active),43.5%,64%,90.3%,24.4%,50.2%
O=C1c2cccc3cccc(c23)C(=O)N1N1C(=O)c2cccc3c(N4CCOCC4)ccc(c23)C1=O,101%,107%,58.5%,87.8%,90.7%,91.2%,101%,90.5%,90.2%,102%
Oc1c(Cl)cc(Cl)c2ccc(Cn3cc(-c4cc(F)cc(F)c4)nn3)nc12,41.9%,68.5%,58.6%,94.1%,96.2%,84.8%,98.5%,74.1%,20.8%,61.4%
Cc1ccc(Sc2oc(-c3ccc(C)cc3)nc2[P+](c2ccccc2)(c2ccccc2)c2ccccc2)cc1,0.625% (active),1.95% (active),-23.6% (active),14%,12.9%,5.64% (active),-97.7% (active),-38.1% (active),-69.3% (active),17%
CCn1cc(C(=O)N/N=C/c2cccs2)c(=O)c2cc(F)c(N3CCNC(C)C3)c(F)c21 (stereo not given),25%,-76.7% (active),88.5%,73%,53.3%,76.3%,69.8%,96.5%,-84.1% (active),89.9%
O=C1Nc2ccc(I)cc2C1=O,101%,93.8%,79.8%,98.3%,93.8%,86.7%,101%,92.3%,75.8%,104%
CCN(CC)c1ccc(/C=C/C(=O)c2ccc(Nc3nc(Nc4ccccc4)nc(Nc4ccccc4)n3)cc2)cc1,32.4%,49.8%,26.8%,67.5%,43.4%,34.1%,40.7%,54.8%,40.3%,65.6%
O=C(/C=C/c1cccs1)c1ccc(Cl)nc1,100%,101%,95.2%,102%,99.9%,104%,104%,97.2%,102%,105%
